Values joined by “and” are separate entries in the source; they are usually repeats but may differ in a detail not shown here. Equal entries are not always repeated. The whole screen tested about 5,500 compounds, of which about 2,000 (36%) were called active. Not shown: some 18% with an inconclusive outcome. Rule as the data show it: active = normalized growth mostly below about 0.91 (no sharp cut-off); inconclusive = no clear call, values can overlap the other calls; inactive = mostly above about 0.92. The list shows a part of the results.
Experiment: chemical genetic growth profiling, strain panel (AID 1159580);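 also: tested at 20 µM; growth read once vehicle control cultures reached saturation at 30 °C; 1 = growth at the plate median or of vehicle wells; lower values mean less growth of the strain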
Settings: S. cerevisiae deletion strains, growth OD

Measured: normalized growth

c1ccc2c(c1)CCCC2C1=NCCN1 (centres undefined)
inactive: locus YAL013W, strain DEP1, stronger effect = lower value 1.01 and 1 | locus YAL021C, strain ccr4, stronger effect = lower value 1.02 | locus YAL026C, strain drs2, stronger effect = lower value 1.02 | locus YAL030W, strain snc1, stronger effect = lower value 1.02 | locus YAL040C, strain CLN3, stronger effect = lower value 1.05 | locus YBL061C, strain skt5, stronger effect = lower value 1.02 | locus YBR009C, strain hhf1, stronger effect = lower value 1.03 | locus YBR021W, strain FUR4, stronger effect = lower value 1.05 | locus YBR023C, strain chs3, stronger effect = lower value 1.02 | locus YBR171W, strain sec66, stronger effect = lower value 1.03 | locus YBR229C, strain ROT2, stronger effect = lower value 1.01 | locus YBR231C, strain swc5, stronger effect = lower value 1.02 | locus YBR279W, strain paf1, stronger effect = lower value 1.01 | locus YCL011C, strain gbp2, stronger effect = lower value 1.02 | locus YCL016C, strain dcc1, stronger effect = lower value 1.02 | locus YCL029C, strain bik1, stronger effect = lower value 0.995 | locus YCL061C, strain MRC1 (second series), stronger effect = lower value 1.01 | locus YCL069W, strain vba3, stronger effect = lower value 1.02 | locus YCR088W, strain abp1, stronger effect = lower value 1.02 | locus YDL005C, strain med2, stronger effect = lower value 1.02 | locus YDL035C, strain GPR1, stronger effect = lower value 1.02 | locus YDL040C, strain nat1, stronger effect = lower value 1.02 | locus YDL074C, strain BRE1, stronger effect = lower value 1.01 | locus YDL101C, strain DUN1, stronger effect = lower value 1.01 | locus YDL134C, strain PPH21, stronger effect = lower value 1.01 | locus YDL185W, strain tfp1, stronger effect = lower value 0.993 | locus YDL192W, strain arf1, stronger effect = lower value 1 | locus YDR001C, strain nth1, stronger effect = lower value 1.01 | locus YDR069C, strain doa4, stronger effect = lower value 1 | locus YDR101C, strain arx1, stronger effect = lower value 0.995 | locus YDR137W, strain rgp1, stronger effect = lower value 1.03 | locus YDR150W, strain NUM1, stronger effect = lower value 1.01 | locus YDR159W, strain sac3, stronger effect = lower value 1.02 | locus YDR162C, strain NBP2, stronger effect = lower value 1.02 | locus YDR195W, strain ref2 1.01 | locus YDR297W, strain sur2, stronger effect = lower value 1.03 | locus YDR318W, strain mcm21, stronger effect = lower value 1.01 | locus YDR334W, strain swr1, stronger effect = lower value 1.02 | locus YDR335W, strain msn5, stronger effect = lower value 1.03 | locus YDR363W, strain ESC2, stronger effect = lower value 1.02 | locus YDR388W, stronger effect = lower value 1.01 | locus YDR392W, strain spt3, stronger effect = lower value 1.03 | locus YDR502C, strain sam2, stronger effect = lower value 0.991 | locus YEL003W, strain gim4, stronger effect = lower value 1.02 | locus YEL037C, strain rad23, stronger effect = lower value 1.03 | locus YEL061C, strain CIN8 (second series), stronger effect = lower value 1.02 | locus YEL061C, strain CIN8, stronger effect = lower value 1.01 | locus YER002W, strain NOP16, stronger effect = lower value 0.992 | locus YER015W, strain faa2, stronger effect = lower value 1.02 | locus YER016W, strain bim1, stronger effect = lower value 1.03 | locus YER110C, stronger effect = lower value 1.01 | locus YER111C, strain swi4, stronger effect = lower value 1.03 | locus YER155C, strain BEM2 (second series), stronger effect = lower value 1.04 | locus YER155C, strain BEM2, stronger effect = lower value 1.01 | locus YER167W, strain BCK2, stronger effect = lower value 1.01 | locus YFR010W, strain ubp6, stronger effect = lower value 1.01 | locus YGL078C, strain dbp3, stronger effect = lower value 0.989 | locus YGL086W, strain mad1, stronger effect = lower value 0.998 | locus YGL167C, strain pmr1, stronger effect = lower value 1.04 | locus YGL173C, strain kem1, stronger effect = lower value 1.02 | locus YGL227W, strain vid30, stronger effect = lower value 1.03 | locus YGL240W, strain doc1, stronger effect = lower value 1.03 | locus YGL248W, strain PDE1, stronger effect = lower value 1.01 | locus YGL253W, strain hxk2, stronger effect = lower value 1.03 | locus YGR135W, strain pre9, stronger effect = lower value 0.987 | locus YGR229C, strain SMI1, stronger effect = lower value 1.02 and 1.03 | locus YGR252W, strain gcn5, stronger effect = lower value 0.971 | locus YHR013C, strain ard1, stronger effect = lower value 1.05 | locus YHR027C, strain rpn1, stronger effect = lower value 1.01 | locus YHR030C, strain SLT2, stronger effect = lower value 1.01 and 0.988 | locus YHR079C, strain IRE1 (second series), stronger effect = lower value 1.01 | locus YHR079C, strain IRE1, stronger effect = lower value 0.976 | locus YHR094C, strain hxt1, stronger effect = lower value 1 | locus YHR129C, strain ARP1, stronger effect = lower value 1.01 | locus YHR142W, strain chs7, stronger effect = lower value 1.02 | locus YHR200W, strain rpn10, stronger effect = lower value 0.997 | locus YIL066C, strain RNR3, stronger effect = lower value 1.01 | locus YIL073C, strain SPO22, stronger effect = lower value 1.02 | locus YIL125W, strain kgd1, stronger effect = lower value 0.958 | locus YIR030C, strain dcg1, stronger effect = lower value 0.999 | locus YJL092W, strain hpr5, stronger effect = lower value 1.02 | locus YJL095W, strain BCK1 (second series), stronger effect = lower value 1.02 | locus YJL095W, strain BCK1, stronger effect = lower value 1 and 0.971 | locus YJL115W, strain asf1, stronger effect = lower value 1.01 | locus YJL129C, strain trk1, stronger effect = lower value 1.02 | locus YJL134W, strain LCB3, stronger effect = lower value 1.01 | locus YJL154C, strain vps35, stronger effect = lower value 1.02 | locus YJL164C, strain tpk1, stronger effect = lower value 1.02 | locus YJL166W, strain qcr8, stronger effect = lower value 1.02 | locus YJL168C, strain set2, stronger effect = lower value 1 | locus YJL187C, strain SWE1 (second series), stronger effect = lower value 1.02 | locus YJR043C, strain POL32, stronger effect = lower value 1.01 | locus YJR066W, strain TOR1, stronger effect = lower value 0.945 | locus YJR075W, strain HOC1, stronger effect = lower value 1.01 and 0.998

Source: PubChem BioAssay AID1159580 (chemical genetic matrix, 2015)
